From PubChem BioAssay AID1476 (National Center for Advancing Translational Sciences (NCATS), 2009)
Among all 200,000 compounds or so, about 4,500 (2.2%) were called active. Roughly 12% stayed inconclusive and do not appear here. The entries come from a sample that favours actives as a whole. A number with no mark means an inactive call. Calls come from the whole dose curve; as a rule, active = well fitted inhibition curve with a large enough effect; inconclusive = small, poorly fitted or top-dose-only effect, or effect the other way; inactive = flat fitted curve, though single readings scatter.

Target: Cruzipain (Trypanosoma cruzi) (UniProt P25779)
Sequence (P25779 123-467 limits assumed): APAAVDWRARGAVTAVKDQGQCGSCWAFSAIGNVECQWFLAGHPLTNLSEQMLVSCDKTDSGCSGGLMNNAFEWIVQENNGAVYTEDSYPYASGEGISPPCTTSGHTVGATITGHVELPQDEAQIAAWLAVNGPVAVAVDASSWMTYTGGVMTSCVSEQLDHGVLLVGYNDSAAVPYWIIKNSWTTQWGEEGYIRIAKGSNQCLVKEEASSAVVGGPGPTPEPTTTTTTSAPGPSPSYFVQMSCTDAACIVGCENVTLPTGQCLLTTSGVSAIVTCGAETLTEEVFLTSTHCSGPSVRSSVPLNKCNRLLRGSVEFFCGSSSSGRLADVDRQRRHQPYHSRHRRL
Test: qHTS Assay for Promiscuous and Specific Inhibitors of Cruzain (without detergent); note: nearly all actives have a fitted effect of over 40% in size;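 for max response, negative = inhibition: plate controls were enzyme without inhibitor for no effect and buffer without enzyme for full effect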
Details: purified cruzain, Z-FR-AMC fluorescence, no detergent
Summary of the method: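 Detergent-free condition (0.00005% Triton X-100) in acetate buffer pH 5.5 with DTT. 1.5 nM enzyme and compound were pre-mixed 15 min, then 2 uM Z-FR-AMC substrate added; reaction progress from fluorescence change between first and third reads (60 s).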
Potency is the fitted concentration of half-maximal effect.

| SMILES | max response, negative = inhibition [%] | Potency |
| --- | --- | --- |
| CCOC(=O)c1cc2c(=O)n3ccccc3nc2n(Cc2ccco2)c1=NC(=O)c1ccc(F)cc1 | -18.9 |  |
| CCN(CC)c1nn2c(=O)c(C(=O)NCCc3ccccc3)cnc2s1 | -4.42 |  |
| CCOC(=O)c1c(NC(=S)NC(=O)/C=C/c2cccs2)sc(C)c1C |  | 10 µM (active) |
| Cc1onc(-c2ccc(F)cc2F)c1C(=O)Nc1cccc(C(F)(F)F)c1 | -6.18 |  |
| CCn1cc(C(=O)NCc2ccc(C)cc2)c(=O)c2cc(S(=O)(=O)N3CCc4ccccc4C3)ccc21 | -8.13 |  |
| c1ccc2[nH]c(NCCN3CCOCC3)nc2c1 | -8.64 |  |
| Cc1ccc(C)c(N2CCN(C(c3ccccc3)c3nnc(-c4ccccc4)o3)CC2)c1 (stereo not given) | -12.6 |  |
| Cc1ccc(NC(=O)CSc2nnc3[nH]c(=O)cc(C)n23)cc1Cl | -3.39 |  |
| CCCCn1c(=N)c(S(=O)(=O)c2ccccc2)cc2c(=O)n3cccc(C)c3nc21 | 14.5 |  |
| COC(=O)Cc1ccc(NC(=S)NCc2ccc(Cl)cc2)cc1 | -2.73 |  |
| NC(=O)c1c(NC(=O)CSc2nnc(-c3ccco3)n2N)sc2c1CCCC2 | -17 |  |
| COc1ccccc1-c1nnc(C2CCN(C(=O)c3ccc(Cl)cc3)CC2)o1 | -7.8 |  |
| O=c1cc(CN2CCN(c3cccc(Cl)c3)CC2)c2cc3c(cc2o1)CCCC3 |  | 12.6 µM (active) |
| Cc1cc(C)cc(NC(=O)Cn2c(=O)c3ccccc3n3nncc23)c1 | 4.51 |  |
| COc1ccc(OC(C)C(=O)NCCc2nc3ccccc3[nH]2)cc1 (stereo not given) | -6.55 |  |
| Cc1ccc(-c2csc(NC(=O)c3cccs3)n2)cc1 | 7.26 |  |
| Cc1ccc2nc(CNC(=O)c3ccccc3)[nH]c2c1 | 6.98 |  |
| CCOc1ccccc1Nc1nnc(SCc2ccc(C(=O)OC)o2)s1 | 2.33 |  |
| Cc1nn2c(=O)cc(COC(=O)CNC(=O)c3ccc(F)cc3)nc2s1 | -12.1 |  |
| CC(=O)Nc1c(C)nn(-c2ccccc2)c1N1CCC(C(=O)Nc2cc(Cl)ccc2C)CC1 | -5.38 |  |
| CCOc1ccc(/C=N/NC(N)=S)cc1 | -8.04 |  |
| O=C(CN1CCN(Cc2ccc(Cl)cc2)C1=O)NCc1ccc(F)cc1 | -6.99 |  |
| Cc1ccc(CCNC(=O)c2ccc(CNS(=O)(=O)c3ccc(C)cc3)cc2)cc1 | -23 |  |

| SMILES | max response, negative = inhibition [%] | Potency |
| --- | --- | --- |
| CCOC(=O)c1c(NC(=O)/C=C/c2ccco2)sc(C)c1C | -4.04 |  |
| CCOC(=O)c1c(NC(=O)COc2cc(C)ccc2C(C)C)sc(C)c1C | 8.07 |  |
| COC(=O)c1ccc(CSc2nnc(NC(C)C)s2)cc1 | 5.53 |  |
| COc1ccccc1CNC(=O)CCCCn1c(=O)c2ccccc2n(CC(=O)Nc2cc(Cl)ccc2C)c1=O | -2.88 |  |
| Cc1cc(C)c(C2C3=C(Nc4c2c(C)nn4-c2ccccn2)c2ccccc2C3=O)c(C)c1 (stereo not given) |  | 12.6 µM (active) |
| Cc1ccc(-c2nc(-c3cccnc3)sc2CC(=O)Nc2ccc(C)c(Cl)c2)cc1 |  | 25.1 µM (active) |
| Cc1nc2nc(SCC(=O)NCc3ccco3)nn2c(C)c1Cc1ccccc1 | -3.94 |  |
| Cc1cc(C)cc(OCc2nnc(SCC(=O)Nc3ccccc3)o2)c1 | 4.82 |  |
| CCc1cc(C(N)=O)c(NC(=O)c2ccc(OC)cc2)s1 | -3.04 |  |
| CC(C)(C)C1CCC(=NNC(=O)c2cc(-c3ccccc3)n[nH]2)CC1 (stereo not given) |  | 12.6 µM (active) |
| Cc1cccc(C(=O)NCCCN2CCCC2=O)c1 | -2.37 |  |
| CCNC(=O)c1cc2n(n1)CCCN(Cc1ccc(C)cc1)C2=O | 4.87 |  |
| Cc1cccc(NC(=O)COc2ccccc2C)n1 | 10.4 |  |
| CC(=O)c1cccc(NC(=O)CSc2nc3c(c(=O)[nH]2)CCC3)c1 | -3.06 |  |
| C/C(=C\c1ccco1)C1Nc2cccc3cccc(c23)N1 |  | 3.16 µM (active) |
| Cc1cccc(NC(=O)CSc2nc3c([nH]c4ccccc43)c(=O)n2-c2cc(C)cc(C)c2)c1 | -19.8 |  |
| O=C(Nc1ccc(Cl)c(Cl)c1)N1CC=C(c2ccccc2)CC1 |  | 31.6 µM (active) |
| COc1ccc(C2CC(c3cccs3)=Nc3ccccc3S2)cc1OC (stereo not given) | 13.4 |  |
| COc1ccc(OCc2cccc(C(=O)N3CCCC3)c2)cc1 | 22.1 |  |
| Cc1ccc(/C=N/NC(=O)CSc2nc3ccccc3o2)cc1 | -9.67 |  |
| CN(Cc1ccccc1)C(=O)c1cn(C)c2ccc(S(=O)(=O)N3CCCCC3)cc2c1=O | -10.3 |  |
| CCS(=O)(=O)N1Cc2ccccc2CC1C(=O)Nc1nc2ccc(F)cc2s1 (stereo not given) |  | 12.6 µM (active) |
| CCOC(=O)c1sc(=S)n2c1[nH]c(=O)c1ccc(C(=O)OC)cc12 |  | 25.1 µM (active) |

| SMILES | max response, negative = inhibition [%] | Potency |
| --- | --- | --- |
| Cc1nc(-c2ccccc2)sc1C(=O)/C=C/c1ccccc1 | 3.75 |  |
| COc1ccc(-c2nnc(SCc3cccnc3)o2)cc1 | 15.4 |  |
| O=C(NCCc1csc(-c2ccc(C(F)(F)F)cc2)n1)C(=O)Nc1ccc(F)c(Cl)c1 | -2.67 |  |
| Fc1ccc(-c2nn(-c3ccccc3Cl)c3c2cnc2ccccc23)cc1 | 4.61 |  |
| COc1cccc(Cn2c(SCc3ccc(C(=O)N4CCC(C)CC4)cc3)nc3ccncc32)c1 | 6.55 |  |
| COc1c(C)cccc1C(=O)Nc1cc(Cl)ccc1N1CCOCC1 | -1.36 |  |
| O=C(OCN1C(=O)c2ccccc2C1=O)/C(=C\c1ccco1)NC(=O)c1ccccc1 |  | 0.398 µM (active) |
| C=CCN1C(=O)C(O)(CC(=O)c2ccc(Cl)cc2)c2ccccc21 (stereo not given) |  | 12.6 µM (active) |
| CCc1nn(CC(=O)NCC(C)c2ccccc2)c(=O)c2cc3occc3n12 (stereo not given) | -11.2 |  |
| O=C(c1ccc(CN2CCOCC2)cc1)N1CCN(c2ccccc2F)CC1 | -4.12 |  |
| O=C(Nc1ccc(N2C(=O)c3cccc4cccc(c34)C2=O)cc1)c1ccc(N2CCCCC2)c([N+](=O)[O-])c1 |  | 7.94 µM (active) |
| COC(=O)c1ccccc1NC(=O)Cn1c(=O)cc(C)c2c(C)nn(-c3cccc(Cl)c3C)c21 | 1.01 |  |
| O=C(Cn1cnc2c(nnn2Cc2ccc(F)cc2)c1=O)NCc1ccc2c(c1)OCO2 | -6.08 |  |
| Cc1ccc(Cc2nc3ccccc3nc2SCC(=O)Nc2cccc(C(F)(F)F)c2)cc1 | -25 |  |
| CSc1cccc(NC(=O)CN2C(=O)CCc3cc(S(=O)(=O)N4CCCCC4)ccc32)c1 | -6.74 |  |
| Cc1ccc(-c2c3c(=O)n(C)c(=O)n(C)c3cn2-c2ccccc2O)cc1 | 12.7 |  |
| O=C(Nc1ccc2c(c1)OCO2)c1cc(-c2cccc(Cl)c2)on1 | -7.12 |  |
| Cc1cccc(N(C)C(=O)CS(=O)(=O)c2cccc3nsnc23)c1 | -1.79 |  |
| O=C(CN1CCSc2ccccc21)N1CCN(c2ccccc2)CC1 | -4.92 |  |
| COc1cccc(C(=O)Nc2ccc(N3CCCC3)cc2)c1 | -20.3 |  |
| Cc1cccc(NC(=O)N2CCN(C)c3ncccc32)c1C | 2.65 |  |
| Cc1cc(C(=O)COC(=O)CNC(=O)c2ccc(F)cc2)c(C)n1Cc1ccco1 |  | 15.8 µM (active) |
| O=C(Cn1c(=O)n(Cc2ccccc2)c(=O)c2sc3ccccc3c21)Nc1ccccc1F | 9.77 |  |

| SMILES | max response, negative = inhibition [%] | Potency |
| --- | --- | --- |
| O=C(NCc1ccccn1)c1cc(-c2ccccc2Cl)on1 | -2.8 |  |
| Cc1ccccc1CS(=O)(=O)CC1Nc2ccc(C(=O)NCc3ccc(Cl)cc3)cc2NC1=O (stereo not given) | -11.5 |  |
| COC(=O)Cc1nc2ccccc2[nH]1 | -1.4 |  |
| Cc1ccc(Cc2cnc(NC(=O)/C(C#N)=C/c3ccc(-c4cccc([N+](=O)[O-])c4)o3)s2)cc1 |  | 3.16 µM (active) |
| COc1ccc(-c2c(C)nn3c(N4CCC(C(=O)NCCC(C)C)CC4)cc(C)nc23)cc1OC | 4.69 |  |
| COc1ccc(NC(=O)CNC(=O)Cn2ccc3ccccc3c2=O)c(OC)c1 | 10.4 |  |
| COc1ccc(CNC(=O)c2cc3c(s2)-c2ccccc2OC3)cc1 | 16.2 |  |
| COc1ccc(-n2c(SCC(=O)Nc3ccc(Cl)c(C)c3)nc3n[nH]c(C)c3c2=N)cc1 | -5.01 |  |
| CC1Cc2ccccc2N1C(=O)c1cc2sccc2n1Cc1ccccc1 (stereo not given) |  | 25.1 µM (active) |
| COc1ccc(C)cc1NC(=O)C(Sc1ccccc1)c1ccccc1 (stereo not given) | -12.8 |  |
| CCc1cccc(C)c1NS(=O)(=O)c1c(C)nc2sccn2c1=O | 1.11 |  |
| O=C(c1cc2sccc2n1Cc1ccc(F)cc1)N1CCc2ccccc21 |  | 25.1 µM (active) |
| CCOc1ccc(CNC(=O)CCC(=O)N2CCSc3ccccc32)cc1 | 1.55 |  |
| Cc1noc(C)c1COC(=O)c1cc2ccccc2cc1O | -7.72 |  |
| COc1cccc(CNCCSc2nnnn2C)c1OCc1ccccc1Cl | 2.75 |  |
| CCc1ccccc1NC(=O)CSc1nc(C)c(C(=O)Nc2ccccc2)c(-c2ccc(Cl)cc2)c1C#N | 4.27 |  |
| CCOC(=O)c1c(C)oc2nc(C)nc(N(CC(C)C)CC(C)C)c12 | -3.29 |  |
| Cc1cc2c(cc1C)N(C(=O)CN1C(=O)c3ccccc3C1=O)C(C)(C)c1ssc(=S)c1-2 |  | 2.51 µM (active) |
| Cc1ccc(CNC(=O)CCc2c(C)nc3nc(CNC(=O)OC(C)(C)C)nn3c2C)cc1 | 11.1 |  |
| COc1ccc(C2CC(=O)n3c(nc4ccccc43)S2)cc1OC (stereo not given) | 0.892 |  |
| O=C1N(Cc2ccc3c(c2)OCO3)c2ccccc2C1(O)c1c[nH]c2ccccc12 (stereo not given) |  | 15.8 µM (active) |
